Assay results as given in PubChem BioAssay AID1159580 (chemical genetic matrix, 2015).
Screen size: about 5,500 compounds; about 2,000 (36%) were called active. About 18% were inconclusive and are not listed. No stated cut-off is given here; in the data, active means normalized growth mostly below about 0.91 (no sharp cut-off); inconclusive means no clear call, values can overlap the other calls; inactive means mostly above about 0.92. The list shows a part of the results.

Assay: chemical genetic growth profiling, strain panel (AID 1159580);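 further: tested at 20 µM; growth read once vehicle control cultures reached saturation at 30 °C; 1 = growth at the plate median or of vehicle wells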
Conditions: S. cerevisiae deletion strains, growth OD
[1] = locus YGR229C, strain SMI1, stronger effect = lower value
[2] = locus YJR075W, strain HOC1, stronger effect = lower value
[3] = locus YMR263W, strain SAP30, stronger effect = lower value
[4] = locus YMR307W, strain GAS1, stronger effect = lower value
[5] = locus YNL153C, strain GIM3, stronger effect = lower value
[6] = locus YNL322C, strain KRE1, stronger effect = lower value

Measured: normalized growth

CC(C)c1ccc2c(c1)c(SC(C)(C)C)c(CC(C)(C)C(=O)O)n2Cc1ccc(Cl)cc1
inactive: locus YAL040C, strain CLN3, stronger effect = lower value 1.02 | locus YCL061C, strain MRC1 (second series), stronger effect = lower value 1 | locus YDR363W, strain ESC2, stronger effect = lower value 1 | locus YER002W, strain NOP16, stronger effect = lower value 1.03 | [1] 1.03 | [2] 1.02 | [3] 1.01 | [4] 1 | locus YNL128W, strain TEP1, stronger effect = lower value 0.967 | [5] 0.972 | locus YNL175C, strain NOP13, stronger effect = lower value 1.01 | locus YNL197C, strain WHI3, stronger effect = lower value 1.01 | locus YNL224C, strain SQS1, stronger effect = lower value 1.01 | [6] 1.01 | locus YOR083W, strain WHI5 (second series), stronger effect = lower value 0.992

NC(=O)N[C@@H]1O[C@H](CO)[C@@H](O)[C@H](O)[C@H]1O
inactive: locus YAL013W, strain DEP1, stronger effect = lower value 1.03 | locus YBR229C, strain ROT2, stronger effect = lower value 1.01 | locus YCL061C, strain MRC1, stronger effect = lower value 0.987 | locus YDL101C, strain DUN1, stronger effect = lower value 0.994 | locus YDR150W, strain NUM1, stronger effect = lower value 0.992 | locus YEL061C, strain CIN8, stronger effect = lower value 1.02 | locus YGR078C, strain PAC10, stronger effect = lower value 0.993 | [1] 1 | locus YHR030C, strain SLT2, stronger effect = lower value 1 | locus YHR087W, strain rtc3, stronger effect = lower value 1.01 | locus YJL187C, strain SWE1, stronger effect = lower value 1.01 | locus YJR043C, strain POL32, stronger effect = lower value 0.975 | [2] 1 | locus YKL190W, strain CNB1, stronger effect = lower value 1.01 | locus YLR039C, strain RIC1, stronger effect = lower value 1.02 | locus YLR058C, strain SHM2 (second series), stronger effect = lower value 1.01 | locus YLR085C, strain ARP6, stronger effect = lower value 1.07 | locus YLR262C, strain YPT6, stronger effect = lower value 0.981 | locus YML094W, strain GIM5, stronger effect = lower value 1.02 | locus YMR219W, strain ESC1, stronger effect = lower value 1.01 | [3] 0.999 | [4] 1.02 | [5] 0.989 | locus YNL298W, strain CLA4 (second series), stronger effect = lower value 1.05 | [6] 1 | locus YNR030W, strain Alg12, stronger effect = lower value 1.02 | locus YPL055C, strain LGE1, stronger effect = lower value 1.04 | locus YPL241C, strain CIN2, stronger effect = lower value 1.04 | locus YPR135W, strain CTF4, stronger effect = lower value 0.98
